# Among all 260,000 compounds or so, about 1,500 (0.58%) were called active. Roughly 5% stayed inconclusive and do not appear here.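 The calls were made as follows: active = inhibition above a set limit at one or more doses, reproduced on every date tested; inconclusive = results disagree between test dates, or hit never tested in dose response; inactive = the rest.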 These entries were drawn from the full list. Entries with a potency or affinity are not part of this list.
# Biological target: Virion infectivity factor (Human immunodeficiency virus type 1 group M subtype B (isolate BH10)) + Virion infectivity factor (Human immunodeficiency virus type 1 group M subtype B (isolate BRU/LAI)) + Virion infectivity factor (Human immunodeficiency virus type 1 group M subtype B (isolate PCV12)) + Virion infectivity factor (Human immunodeficiency virus type 1 group M subtype B (isolate HXB2)) + DNA dC->dU-editing enzyme APOBEC-3G (Homo sapiens) (UniProt P69720+P69721+P69722+P69723+Q9HC16)
# Assay: HIV-1 Vif–A3G interaction blockers – biochemical, TR-FRET, GST-Vif 1-94, biotin-A3G peptide, dose response retest, primary screen (AID 1117319);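 also: Vif residues 1-94 fused to GST binding biotinylated APOBEC3G peptide 110-148; 0% = full assay without inhibitor and 100% = GST in place of GST-Vif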
# Conditions: TR-FRET GST-Vif / biotin-A3G peptide binding; stronger effect = higher value
row,SMILES,inhibition
1,NNC(=O)C1CC1c1ccc(Cl)cc1 (stereo not drawn),-1.47% (inactive)
2,CC(C)NC(=O)C1CCN(C2CCN(Cc3nc(C(C)C)cs3)CC2)CC1,10.5% (inactive)
3,CC(=O)C(Sc1nc(NC(C)(C)C)nc(N(C)C)n1)C(C)=O,-1.75% (inactive)
4,O=C(CCNS(=O)(=O)c1ccc(Br)s1)Nc1ccc(Cl)cc1,-2.43% (inactive)
5,CCOC(=O)c1ccc(CC(=O)c2oc3cc(O)ccc3c2C)o1,29.3% (inactive)
6,CCOC(=O)c1ccc(CC(=O)c2ccc(O)cc2O)o1,16.6% (inactive)
7,Cc1cc(O)cc(O)c1C(=O)Cc1ccccc1,31% (inactive)
8,COC(=O)c1ccc(CC(=O)c2ccc(O)cc2O)o1,21.4% (inactive)
9,Cc1onc(-c2c(Cl)cccc2Cl)c1C(N)=O,3.21% (inactive)
10,Cc1nnc(-c2cccc(Br)c2)c2cn(-c3ccc(Br)cc3)nc12,-35.9% (inactive)
11,CC(C)Oc1cc(NC(=O)CS(=O)(=O)CC(=O)N(C)C)c(Cl)cc1Cl,4.46% (inactive)
12,COc1ccccc1CNC(=O)COc1ccc2c(c1)CCC2,-14.6% (inactive)
13,O=C(COc1ccc2c(c1)CCC2)NCc1ccccc1,6.52% (inactive)
14,COc1cccc(COC(=O)C2CC(=O)N(Cc3ccccc3)C2)c1OC (stereo not drawn),4.65% (inactive)
15,CCOc1ccc(NC(=O)NCCCn2c(C)nc3cc(C)c(C)cc32)cc1,3.24% (inactive)
16,Cc1cc2nc(C)n(CCCNC(=O)Nc3ccc(C#N)cc3)c2cc1C,-0.77% (inactive)
17,CCCCSc1nnc(CCCCCNC(=O)OC(C)(C)C)o1,1.82% (inactive)
18,CN(C)S(=O)(=O)c1ccc(C(=O)OCC(=O)Nc2ccc(OC(F)F)cc2)cc1,-3.03% (inactive)
19,NC(=O)CCc1c[nH]c2ccccc12,14.6% (inactive)
20,NNC(=O)CCc1c[nH]c2ccccc12,1.22% (inactive)
21,O=C(NC(=O)c1cccc(F)c1)Nc1nc(-c2ccc(F)cc2)cc(C(F)(F)F)n1,0.6% (inactive)
22,Cc1nc([N+](=O)[O-])cn1CC(=O)c1ccc(F)cc1,-8.97% (inactive)
23,CCn1c(SCC(=O)N2CCCc3ccccc32)nc2ccccc2c1=O,-1.92% (inactive)
24,CN(C(=O)c1ccccc1C(=O)OCC(=O)Nc1ccccc1)c1ccccc1,-8.92% (inactive)
25,O=C(CCNS(=O)(=O)c1ccc(Br)s1)NCc1ccc2c(c1)OCO2,-6.46% (inactive)
26,CCO[C@@H]1OC(C(=O)NCc2ccccc2)=C[C@H](c2coc3ccccc3c2=O)[C@H]1CCCO,6.31% (inactive)
27,Cc1cc(C)c(C(=O)/C=C/c2cccs2)c(=O)[nH]1,1.47% (inactive)
28,Cc1ccc(/C=C/C(=O)c2c(C)cc(C)[nH]c2=O)cc1,-2.58% (inactive)

# Source: PubChem BioAssay AID1117319 (Southern Research Institute, 2015)
